Out of some 360,000 compounds screened, about 1,200 (0.33%) were called active.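 Rule for the calls: active = activation above the run's mean compound activation plus 3 SD (cut at about 16% in these data); inactive = the rest.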 For the sample, actives were picked, then their nearest neighbours and some compounds at random.

Muscarinic acetylcholine receptor M1 (Homo sapiens), sequence (P11229 whole entry, looked up): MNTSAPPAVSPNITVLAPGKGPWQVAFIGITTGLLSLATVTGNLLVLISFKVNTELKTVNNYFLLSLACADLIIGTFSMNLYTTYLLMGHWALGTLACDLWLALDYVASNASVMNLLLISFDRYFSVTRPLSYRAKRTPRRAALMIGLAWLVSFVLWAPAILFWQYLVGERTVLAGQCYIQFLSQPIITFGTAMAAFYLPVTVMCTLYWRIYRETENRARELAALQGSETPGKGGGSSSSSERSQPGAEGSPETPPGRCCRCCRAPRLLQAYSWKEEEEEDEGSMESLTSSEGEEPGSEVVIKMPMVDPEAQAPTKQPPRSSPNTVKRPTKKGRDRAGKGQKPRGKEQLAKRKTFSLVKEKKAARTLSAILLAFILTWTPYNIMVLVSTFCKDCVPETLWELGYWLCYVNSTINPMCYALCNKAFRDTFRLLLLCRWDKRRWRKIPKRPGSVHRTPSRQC

This assay concerns the target Muscarinic acetylcholine receptor M1 (Homo sapiens) (UniProt P11229). Description: CHRM1 activation via calcium signal – Fluo-8 calcium fluorescence, CHO-K1 cells, HTS, primary screen (AID 588814).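 Note: peak over basal fluorescence ratio within a 140 s kinetic read after compound addition.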 As to conditions: CHO-K1 hM1, Fluo-8 calcium fluorescence, agonist mode; at 3 µM; active compounds read high; 0% DMSO, 100% acetylcholine EC100.
Regarding `CC(NC(=O)CSc1nc2c(cc1C#N)CN(C)CC2)c1ccccc1` (stereo not drawn), the activation is 18.6% (active).

Regarding `O=C(CN1C(=O)CC(c2ccccc2)S(=O)(=O)c2ccccc21)NC1CCCC1` (stereo not drawn), the activation was -3.97% (inactive).

Take `CCOc1c(N2CCCCC2)c(=O)c1=O`: the activation was -7.26% (inactive).

For the molecule `NS(=O)(=O)c1ccc(NC(=O)COC(=O)CCc2c[nH]c3ccccc23)cc1`, the activation is -0.53% (inactive).

For `O=C(NCCc1c[nH]c2ccccc12)C1CCN(Cc2ccc(Br)cc2)CC1`, the activation is -4.6% (inactive).

Take `CC1Cc2ccccc2N1CC(=O)Nc1ccc(S(N)(=O)=O)cc1` (stereo not drawn): the activation is 0.2% (inactive).

With `COc1ccc(C(=O)NC(=O)CSc2nnc(-c3ccco3)n2-c2ccccc2)cc1`, the activation is -3.2% (inactive).

As to `CCOc1ccc(NS(=O)(=O)c2ccc(C(=O)NCC(c3ccccc3OC)N3CCCC3)cc2)cc1` (stereo not drawn), the activation was 22.7% (active).

For `Cc1ccc(S(=O)(=O)NCc2nc3ccccc3c(=O)n2N)cc1`, the activation was -0.65% (inactive).

On to `CC(C)COC(=O)c1ccc(NC(=O)C2C3C=CC(C3)C2C(=O)O)cc1` (stereo not drawn), for which the activation was -3% (inactive).

Consider `CCOC(=O)N1CCN(C(=O)c2nn(-c3ccc(C)cc3)c(=O)c3c2c2ccccc2n3C)CC1`, for which the activation is -4.51% (inactive).

With `CCOc1ccc(NC(=O)CC(Cc2ccc(Cl)cc2)C(=O)O)cc1` (stereo not drawn), the activation was -7.97% (inactive).

Regarding `CC(Oc1ccccc1)C(=O)Nc1oc(-c2ccco2)c(-c2ccco2)c1C#N` (stereo not drawn), the activation was -4.2% (inactive).

For the molecule `CN1C(=O)c2cccc3c(N)ccc(c23)C1=O`, the activation was 118% (active).

Consider `CSCc1cc(N(C)C)nc(SCc2ccc(Cl)cc2Cl)n1`, for which the activation was 1.65% (inactive).

For the molecule `Cc1cc2nc3c(=O)n(Cc4ccccc4)c(=O)[nH]c3nc2cc1N`, the activation was 24.8% (active).

On to `Cc1ccc2oc(=O)ccc2c1`, for which the activation was -4.21% (inactive).

For `CCc1nc2ccc(C(=O)N(C)CCN(C)C)cn2c1N(CC)CCOC`, the activation is -6.84% (inactive).

Turning to `Cc1ccc(C2(C)NC(=O)N(CC(=O)N3CC(=O)Nc4ccccc43)C2=O)cc1` (stereo not drawn), the activation is -1.27% (inactive).

`COc1ccc(/C=C/C(=O)c2c(O)cc(OC)cc2OC)cc1`: the activation is -5.79% (inactive).

As to `COc1ccc(N/N=C2/CCCCC2=O)cc1`, the activation was -3.78% (inactive).

For the molecule `O=C(CC1SCCNC1=O)Nc1ccc(Cl)cc1` (stereo not drawn), the activation is -4.53% (inactive).

On to `COc1ccc(Nc2nc(N)nc(CSC(=S)N3CCC(C)CC3)n2)cc1`, for which the activation was -4.28% (inactive).

As to `COc1ccc(Cl)cc1NC(=O)CN(C)C(=O)CCCc1c[nH]c2ccccc12`, the activation is -1.46% (inactive).

Turning to `c1ccc2c(c1)OCC(CNc1ncnc3nc[nH]c13)O2` (stereo not drawn), the activation was 134% (active).

Regarding `O=C(Cc1ccc(Cl)cc1)NC(=S)Nc1ccccc1O`, the activation is 52.4% (active).

`Cc1ccc(C(=O)NC2CCN(C(=O)Nc3ccccc3Cl)CC2)cc1`: the activation is -1.42% (inactive).

Turning to `O=C(NCCCN1CCCC1=O)C(=O)NCC1OCCN1S(=O)(=O)c1ccc(Br)cc1` (stereo not drawn), the activation is -4.08% (inactive).

`O=C1COc2ccc(C(=O)CSc3ccc(Br)cc3)cc2N1`: the activation was 0.13% (inactive).

Turning to `Cc1ccccc1N/C(SCc1ccc(Cl)cc1)=C(/C#N)C(N)=O`, the activation is -7.61% (inactive).

Consider `C=CCn1c(SCc2c(C(=O)OC)sc(N)c2C(=O)OC)nnc1-c1ccc(Cl)cc1`, for which the activation was 0% (inactive).

As for `COc1ccc(NC(=O)C2(C)Cc3c(-c4cccc(NC(C)=O)c4)ccnc3O2)cc1` (stereo not drawn), the activation was -1.09% (inactive).

`O=C1c2ccccc2NC(c2ccccn2)N1NS(=O)(=O)c1ccccc1` (stereo not drawn): the activation is 0.48% (inactive).

Consider `Cn1cc(C2OC(=O)c3ccccc32)c2ccccc21` (stereo not drawn), for which the activation is 0.52% (inactive).

As for `NS(=O)(=O)c1ccc(NC(=O)COC(=O)c2c3c(nc4ccccc24)/C(=C\c2ccc4c(c2)OCO4)CCC3)cc1`, the activation is 62.8% (active).

For `COCCNc1ncnc2c1nc1n2CCCC1`, the activation was -3.29% (inactive).

Take `N#CC1(NC(=O)COC(=O)CCN=C2NS(=O)(=O)c3ccccc32)CCCCC1`: the activation was -0.14% (inactive).

Take `CN(C)c1ccc(/C=C2\NC(=S)N(Cc3ccccc3)C2=O)cc1`: the activation was 47.3% (active).

For `COc1cc(NC(=O)CN2C(=O)NC(C)(c3ccc(OC(F)F)cc3)C2=O)cc(OC)c1OC` (stereo not drawn), the activation is 5.37% (inactive).

As to `O=S(=O)(Nc1ccc(Cl)cn1)c1cnc(Cl)c(Br)c1`, the activation was -0.28% (inactive).

Regarding `CC(C[N+](C)(C)C)OC(N)=O` (stereo not drawn), the activation was 87.5% (active).

On to `CN(C(=O)COC(=O)c1ccc(Br)o1)c1c(N)n(Cc2ccccc2)c(=O)[nH]c1=O`, for which the activation was -3.72% (inactive).

Regarding `O=C(CCc1ccccc1)NNC(=O)COc1ccc(Cl)cc1`, the activation was 1.21% (inactive).

On to `Cc1nc(C(F)(F)F)ccc1C(=O)N1CCC1(C)C(=O)NS(=O)(=O)c1ccccc1Cl` (stereo not drawn), for which the activation is -0.92% (inactive).

Turning to `CC(C)(CNC(=O)Cc1ccc(Cl)cc1Cl)N1CCOCC1`, the activation is -10.7% (inactive).

On to `COc1ccc(CCNc2ncnc3nc[nH]c23)cc1OC`, for which the activation is 3.98% (inactive).

`Cc1oc2nc(SCC(=O)Nc3ccc(S(N)(=O)=O)cc3)nc(NC(=O)c3ccccc3)c2c1C`: the activation was -4.87% (inactive).

Regarding `Cc1nc2ccccc2n1C(=O)N1CCOCC1`, the activation is -1.92% (inactive).

On to `CCOCc1nnc(NC(=O)CCC2CCCCC2)s1`, for which the activation is -1.9% (inactive).

With `CCS(=O)(=O)n1nc(-c2ccccc2)nc1SCc1ccccc1`, the activation was -2.07% (inactive).

Consider `OC(c1ccc(F)cc1)c1ncc(-c2cccc(C(F)(F)F)c2)[nH]1` (stereo not drawn), for which the activation was 6.15% (inactive).

For the molecule `COCCNc1cc(-c2ccccc2)nc2cc(-c3cccc(F)c3)nn12`, the activation is -4.59% (inactive).

`Cc1cc(SCC(=O)NCCN2C(=O)CSC2=O)nc2ccccc12`: the activation was -9.92% (inactive).

`COc1ccc(C(=O)NC(=S)NNC(=O)CCc2ccccc2)cc1`: the activation was 34.7% (active).

As to `O=C(CN(Cc1ccccc1)C(=O)CCC(=O)Nc1ccccn1)NCCc1ccccc1`, the activation was -5.06% (inactive).

As to `CCOc1ccccc1NC(=S)NC(=O)CCc1ccccc1`, the activation was -3.2% (inactive).

`FC(F)Oc1ccccc1C1CC(c2ccc(Br)s2)Nc2ncnn21` (stereo not drawn): the activation was 0.72% (inactive).

As for `CCOc1ccc(S(=O)(=O)N2CCC(C(=O)NCC(=O)Nc3cccc(Cl)c3C)CC2)cc1`, the activation was -2.79% (inactive).

As to `COc1ccc(CNC(=O)CN(C(=O)c2csnn2)c2cnc3ccccc3c2)cc1`, the activation is -11.5% (inactive).

As for `CCOC(=O)C1CCCN(CCSc2ccc(C)cc2)C1` (stereo not drawn), the activation is -6.73% (inactive).

In the case of `O=c1c2ccccc2c(-c2ccccc2)nn1-c1ccccn1`, the activation is -1.79% (inactive).

`CC(C)(C)OC(=O)N/N=C/c1cn(-c2ccccc2)nc1-c1cccnc1`: the activation is 24% (active).

As for `Cc1ccc(N2C(=O)C3C4C=CC(CC4)C3C2=O)cc1Cl` (stereo not drawn), the activation is -1.43% (inactive).

Take `Cc1ccc(-n2nc3c(c2NC(=O)CCC2CCCCC2)CS(=O)C3)cc1` (stereo not drawn): the activation is -1.89% (inactive).

With `CCCCC(=O)NNC(=S)NC(=O)C(c1ccccc1)c1ccccc1`, the activation is 88.8% (active).

In the case of `COc1ccc(CCNC2=C(Cl)C(=O)N(Cc3ccccc3)C2=O)cc1OC`, the activation is -3.94% (inactive).

As for `O=C(NNC(=S)NC(=O)c1cn(-c2ccccc2)nc1-c1ccccc1)c1ccncc1`, the activation is 16.6% (active).

Take `CCOc1ccc(Cn2nnc(C(=O)Nc3ccc(OC)cc3OC)c2N)cc1`: the activation was 17.4% (active).

For `NC(=O)C1CCN(C(=O)c2cn(-c3ccccc3)nc2-c2cccnc2)CC1`, the activation is -0.33% (inactive).

On to `CC(C)CNC(=O)C1CCCN(S(=O)(=O)c2ccc(-n3cnnn3)cc2)C1` (stereo not drawn), for which the activation was -2.97% (inactive).

Turning to `O=C(NC1CCCCC1)N1CCc2[nH]c3ccccc3c2C1`, the activation was 18.1% (active).

For `O=C1CCN(CCCc2ccccc2)CCN1CCO`, the activation is -5.68% (inactive).

Take `CC(=O)C[C@@H](O)CC(=O)[C@H]1OC(=O)CCCCCCc2ccccc21`: the activation is 10.4% (inactive).

On to `Cc1ccc(NC2=C(Cl)C(=O)OC2OC(=O)c2ccccc2C)cc1` (stereo not drawn), for which the activation is -9.26% (inactive).

`CC(Oc1ccc2ccccc2c1)C(=O)NNC(=S)NC(=O)c1ccco1` (stereo not drawn): the activation was 51.6% (active).

As to `Cc1ccc(CN2C(=O)N/C(=C/c3cc(C)n(-c4ccccn4)c3C)C2=O)cc1`, the activation is -1.17% (inactive).

`CCCOc1ccc(F)cc1-c1cc(C(=O)NCc2ccc(F)cc2)[nH]n1`: the activation was -7.18% (inactive).

For `O=C(NNC(=S)NCc1ccccc1)c1ccc(OC(F)F)cc1`, the activation is -4.38% (inactive).

`CC(=O)NC(CC(=O)Nc1nc(-c2ccccc2)c(C(C)=O)s1)c1ccccc1` (stereo not drawn): the activation is -2.65% (inactive).

Take `O=C(Nc1ccc2ccccc2c1)/C(=C\c1ccc2c(c1)OCO2)NC(=O)c1ccco1`: the activation is -10.2% (inactive).

`COc1cc(OC)cc(C(=O)NC(C(=O)N2CCC2)C(C)C)c1` (stereo not drawn): the activation is -2.4% (inactive).

On to `Cc1cc(=O)oc2c3c(cc(OCC(=O)NCC(O)c4ccccc4)c12)OC(C)(C)CC3` (stereo not drawn), for which the activation is 0.12% (inactive).

On to `Cc1cc(C)c(S(=O)(=O)N2CCC(C(=O)OCc3c(C)noc3C)CC2)c(C)c1`, for which the activation was -3.3% (inactive).

`CCN1/C(=C\c2ccc3ccccc3[n+]2CC)Sc2cc(C)ccc21`: the activation was 26.1% (active).

As for `O=C(c1cnccn1)N1CCN(S(=O)(=O)c2cccc(Cl)c2)CC1`, the activation is -0.88% (inactive).

Turning to `CCCN(C(=O)c1nc2nccc(C)n2n1)c1c(N)n(Cc2ccccc2)c(=O)[nH]c1=O`, the activation is -3.03% (inactive).

Consider `Cc1ccc(S(=O)(=O)N(CC(=O)Nc2cccnc2)c2ccc(Br)cc2)cc1`, for which the activation was -0.74% (inactive).

As for `Cc1ccc(NS(=O)(=O)c2cc3c(cc2Br)NC(=O)CO3)cc1C`, the activation was 21.6% (active).

On to `CN1C=CC=C/C1=C1\SC(=S)N(Cc2ccccc2)C1=O`, for which the activation was -13.4% (inactive).

For `CCCCN1CC(COCc2ccccc2)OCCS1(=O)=O` (stereo not drawn), the activation was -4.53% (inactive).

On to `CCN1CCN(c2cc3nc(C)n(Cc4ccccc4)c(=O)c3cc2NC(=O)c2ccccc2F)CC1`, for which the activation is -9.45% (inactive).

Consider `Cc1cccc(NC(=O)c2ccc3c(=O)n(CC4CCCO4)c(=S)[nH]c3c2)c1` (stereo not drawn), for which the activation is -0.37% (inactive).

Regarding `O=C(Nc1ccc(F)cc1)C1CCCN(S(=O)(=O)c2ccc(-n3cnnn3)cc2)C1` (stereo not drawn), the activation was -3.35% (inactive).
